# Reference: PubChem BioAssay AID2825 (Sanford-Burnham Center for Chemical Genomics, 2010)
# The campaign covered roughly 330,000 compounds. About 1,300 (0.39%) were called active.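 Rule for the calls: active = inhibition of 50% or more; inactive = inhibition below 50%.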 Many of the other results were omitted from the sample, so actives are more common in it than they were.
# Experiment: blockers of yeast NLRP3/ASC/caspase-1 reporter – luminescence, uHTS, primary screen (AID 2825);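 note: plate controls were induced DMSO wells for no effect and uninduced yeast grown without galactose for full effect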
# Details: Yeast reconstituted NLRP3/ASC/caspase-1, beta-gal luminescence, 24 h; at 10 µM; stronger effect = higher value
row,Compound,inhibition
1,O=C1/C(=C\c2ccc3c(c2)OCO3)N2CCC1CC2,50.3% (active)
2,c1cc2c(cc1C1OCC3C(c4ccc5c(c4)OCO5)OCC13)OCO2 (stereo not given),16.8% (inactive)
3,COC(=O)C1=C(c2ccc3ccccc3c2)C[C@@H]2CC[C@H]1N2C(=O)NCCO,-5.73% (inactive)
4,c1cc2c(cc1[C@H]1OC[C@H]3[C@@H]1CO[C@@H]3c1ccc3c(c1)OCO3)OCO2,15.5% (inactive)
5,N=c1ccccn1Cc1ccccc1,1.04% (inactive)
6,C[C@]12CC[C@H](O)CC1=C([N+](=O)[O-])CC1C2CC[C@@]2(C)C1CC[C@@H]2O (stereo not given in full),21.9% (inactive)
7,CCN1CCN(c2nc3c(c(=O)[nH]2)CCC3)CC1,9.34% (inactive)
8,CCCCCCCCCCCCn1ccc(=N)cc1,74.5% (active)
9,C[N+]1(C)CCOC(O)(c2ccc(-c3ccc(C4(O)C[N+](C)(C)CCO4)cc3)cc2)C1 (stereo not given),5.92% (inactive)
10,C[C@]12CC[C@H](O)C[C@H]1CC[C@@H]1C2CC[C@]2(C)[C@@H](C3=CC(=O)OC3)[C@@H](O)C[C@]12O (stereo not given in full),8.26% (inactive)
11,COc1ccc2[nH]c3c(c2c1)CCN[C@H]3C,10% (inactive)
12,C[C@]12CCC3C(CC[C@H]4C[C@@H](O)CC[C@]34C)C1CC[C@@H]2O (stereo not given in full),63.7% (active)
13,O=c1c2ccccc2nc(-c2ccccc2)n1-c1ccccn1,-1.57% (inactive)
14,O=c1c2ccccc2nc(-c2ccco2)n1-c1ccc(Br)cn1,15.6% (inactive)
15,Cc1cc(OCc2cc(C(=O)O)oc2C)c2c3c(c(=O)oc2c1)CCCC3,13.3% (inactive)
16,CSC1=NP(=S)(SC)N(C)c2nc3n(c21)CCC3 (stereo not given),14.6% (inactive)
17,NCCc1ccc(S(=O)(=O)F)cc1,13.1% (inactive)
18,Cc1nc2nc(C)c(CCC(=O)N3CCC4(CC3)OCCO4)c(C)n2n1,11.1% (inactive)
19,O=C(C1CC(=O)N(C2CCCC2)C1)N1CCC2(CC1)OCCO2 (stereo not given),25.3% (inactive)
20,CN(C)CC1CCCCC1=O (stereo not given),16.4% (inactive)
21,COC(=O)C(O)(c1ccc(NC(=O)c2ccco2)c(OC)c1)C(F)(F)F (stereo not given),6.52% (inactive)
22,CNC(=S)N/N=C1\C2CN3CCN(C2)CC1(c1ccccc1)C3,2.33% (inactive)
23,Cc1ccc2c(c1)=C/C(=C\c1c(O)[nH]c(=O)[nH]c1=O)C(=O)N=2,8.15% (inactive)
24,CC1=C2C(=O)C3C(CC=C4CC(OC5OC(O)C(O)C(O)C5CO)CCC43C)C2CCC12OC1CC(C)CNC1C2C (stereo not given),32.4% (inactive)
25,Cc1cc2ccccn2c1C(C[N+](=O)[O-])c1c(F)cccc1Cl (stereo not given),58.8% (active)
26,C/C=C/CC1(CC)C(=O)NC(=S)NC1=O,0.922% (inactive)
27,CN(C)P(=S)(Nc1ccccc1)C(Cl)(Cl)Cl (stereo not given),24.4% (inactive)
28,Cc1ccc(-c2nc3ccccc3c(=O)n2-c2ccc(Br)cn2)cc1,54.6% (active)
29,C[C@]12CCC3C(CC[C@H]4C[C@@H](O)CC[C@]34C)C1C[C@@H](O)[C@H]2O (stereo not given in full),50.2% (active)
30,COCCNC(=O)CN1C2CCC1CC(O)(c1cccnc1)C2 (stereo not given),21.8% (inactive)
